Results reported in PubChem BioAssay (Tox21).
Records with an inconclusive call do not appear. A number with no mark means an inactive call. Calls come from the whole dose curve; as a rule, active = well fitted cell-killing curve with a large enough effect in the repeat runs; inconclusive = weak or mixed curves, or effect the other way; inactive = flat fitted curve, though single readings scatter.

Assay: qHTS assay to identify small molecule antagonists of the androgen receptor (AR) signaling pathway using the MDA cell line in the presence of 0.5 nM R1881 - cell viability counter screen (AID 1259242); note: nearly all actives have a fitted effect of over 45% in size
Settings: MDA-kb2 viability, CellTiter-Fluor protease fluorescence, 16 h; series mostly up to 92.4 µM; viability change, negative = cytotoxic: at the top concentration
Excerpt: U.S. Tox21 Program National Center for Advancing Translational Sciences [NCATS] NIH Chemical Genomics Center [NCGC] U.S. Environmental Protection Agency [EPA] National Institutes of Environmental Health Sciences [NIEHS] National Toxicology Program [NTP] U.S. Food and Drug Administration [FDA] Tox21 Assay Overview: Androgen receptor (AR) is an important member of the nuclear receptor family. Its signaling plays a critical role in AR-dependent prostate cancer and other androgen related diseases. Considerable attention has been given in the past decades to develop methods to study and screen for the environmental chemicals that have the potential to interfere with metabolic homeostasis, reproduction, developmental and behavioral functions. Therefore AR binding assay for screening androgen antagonists can be used to identify potential endocrine disruptors. MDA-kb2 cells (from ATCC, deposited by Wilson et al.) were used to screen for AR inhibitors against Tox21 compound libraries. These cells are human breast carcinoma cells that were stably transfected with a luciferase reporter gene under control of the MMTV promoter that contains response elements for both androgen receptor (AR) and glucocorticoid receptor (GR). The current screening for identification of AR inhibitors against Tox21 libraries used lower concentration of (0.5 nM) R1881 as a stimulator. The cytotoxicity of the Tox21 compound libraries against MDA-kb2 cell line was tested by measuring live-cell protease activity using CellTiter-Fluor assay in the same wells.
Tox21 Assay Protocol Summary: MDA-kb2 cells (cells cultured without CO2) were dispensed at 3,000 cells/well in 4 uL of culture medium into white wall/solid-bottom 1536-well plates (Corning Life Sciences, Corning, NY) using a Multidrop Combi (ThermoFisher Scientific, Waltham, MA) dispenser. After the assay plates were incubated at a 37C and 0% CO2 for 5 hr, 23 nL of compounds dissolved in DMSO, positive controls or DMSO only was transferred to the assay plate by a Pintool station (Kalypsys, San Diego, CA). The transfer of compounds was followed by the addition of 1 uL of 0.5 nM (final concentration) agonist (R1881)/culture medium using a Flying Reagent Dispenser (FRD, Aurora Discovery, San Diego, CA). The plates were incubated at 37C and 0% CO2 for 16 hr. For cytotoxicity assay, 1 uL of CellTiter-Fluor reagent (Promega Corporation, Madison, WI) was added to each well using the FRD and after 30 min incubation at 37C and 0% CO2, The fluorescence intensity was measured using ViewLux plate reader (PerkinElmer, Shelton, CT).
% is set by controls: 0 for no effect and ±100 for the full control effect.

| SMILES | viability change, negative = cytotoxic |
| --- | --- |
| OCCSCSCCO | 2.48% |
| Fc1cc(Br)ccc1CBr | 7.83% [at 42.5 µM] |
| CCCSP(=S)(OCC)Oc1ccc(Cl)cc1Cl (stereo not given) | 2.51% |
| CC(N)=S | 0.313% |
| CC(=O)Nc1cc([As](=O)(O)O)ccc1O | -2.76% [at 42.5 µM] |
| CN(N=O)C(N)=O | 1.93% |
| CCCCOC(=O)c1ccccc1N | -0.611% |
| Cc1ccccc1CO[C@@H]1C[C@@]2(C(C)C)CC[C@]1(C)O2 | -0.4% |
| O=P(O)(Oc1ccccc1)Oc1ccccc1 | 1.46% |
| CC(=O)CC(c1ccc(Cl)cc1)c1c(O)c2ccccc2oc1=O (stereo not given) | -4.94% |
| CC(C)[N+](=O)[O-] | -0.0407% |
| CN/C(=N\[N+](=O)[O-])NCC1CCOC1 (stereo not given) | -0.202% |
| CC(C(O)c1ccccc1)N(C)C/C=C/c1ccccc1 (stereo not given) | -10% [at 42.5 µM] |
| Nc1n[nH]c(N)n1 | -3.73% |
| COc1ccc2c(c1OC)CN1CCc3cc4c(cc3C1C2)OCO4 (stereo not given) | -8.65% [at 42.5 µM] |
| CC(C)(C)C(=O)C(Oc1ccc(Cl)cc1)n1cncn1 (stereo not given) | 2.87% |
| O=[N+]([O-])c1ccc2c3c(cccc13)CC2 | -3.69% |
| CCCCCCBr | 3.01% |
| CC(COc1ccc(Oc2ccccc2)cc1)Oc1ccccn1 (stereo not given) | -0.781% |
| O=C1c2ccccc2C(=O)c2ccccc21 | 3.34% [at 19 µM] |

| SMILES | viability change, negative = cytotoxic |
| --- | --- |
| CCCSP(=O)(OCC)Oc1ccc(Br)cc1Cl (stereo not given) | 0.388% [at 42.5 µM] |
| CNC(=O)Oc1c(C(C)(C)C)cc(C)cc1C(C)(C)C | 0.0354% |
| Cc1cc(C)nc(Nc2ccccc2)n1 | 1.56% |
| O=C1OC(c2ccc(O)c(S(=O)(=O)O)c2)(c2ccc(O)c(S(=O)(=O)O)c2)c2c(Br)c(Br)c(Br)c(Br)c21 | -6.84% [at 42.5 µM] |
| CC(=O)[C@H]1CC[C@H]2[C@@H]3CC[C@H]4C[C@H](O)CC[C@]4(C)[C@H]3C(=O)C[C@]12C | 4.1% [at 42.5 µM] |
| CNC(=O)Oc1ccccc1C1OCCO1 | -1.23% |
| CCOC(=O)/C=C(C)/C=C/C[C@@H](C)CCCC(C)C | -1.03% |
| CCOC(=O)C1(c2ccccc2)CCN(CCc2ccc(N)cc2)CC1 | -9.29% [at 42.5 µM] |
| C(CCOCC1CO1)COCC1CO1 (stereo not given) | 7.18% |
| CC(CC(C#N)(c1ccccc1)c1ccccc1)N(C)C (stereo not given) | 0.982% |
| CC(C)(C)NCC(O)c1cc(Cl)c(N)c(Cl)c1 (stereo not given) | -7.87% [at 42.5 µM] |
| CCN(CC)c1nc(C)cc(OP(=S)(OC)OC)n1 | 0.583% |
| CCCSC(=O)Cl | -0.569% |
| CCOC(=O)N(C)C(=O)CSP(=S)(OCC)OCC | 2.54% |
| Cc1ncsc1CCCl | 12.5% [at 42.5 µM] |
| ClCCCN1CCN(c2cccc(Cl)c2)CC1 | 0.197% [at 42.5 µM] |
| COc1cc(OC)nc(Sc2cccc(Cl)c2C(=O)O)n1 | -6.36% |
| NC1=NC(=O)C(c2ccccc2)O1 (stereo not given) | 1.96% [at 42.5 µM] |
| CCC#N | 1.43% |
| CSc1ccc(C(=O)C(C)(C)N2CCOCC2)cc1 | 8.27% |
